Nrf2 inh: blocks Nrf2 signaling | A549 ARE-Fluc reporter, luciferase luminescence, 18-24 h | Potency, µM (doses to about 46 µM), most hits filed as inhibitors | actives 2.1% (n = 360,000); also: nearly all actives have a fitted effect of over 60% in size
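Quantitative HTS in A549 cells stably bearing an antioxidant response element-firefly luciferase construct. Inhibition of Nrf2-driven transcription was scored by luminescence after 18-24 h of compound exposure at 37 °C.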
Nrf2 activator: activators of Nrf2 (ARE) signaling | AREc32 ARE-luciferase reporter (MCF7-derived line), luminescence, 24 h | Potency, µM (top dose mostly 46.1 µM), usual class: activators | actives 0.31% (n = 410,000) | AID 624171; also: nearly all actives have a fitted effect of over 65% in size
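ARE activation measured as luciferase luminescence (Steady-Glo, 30 min RT) in AREc32_Fluc cells after 24 hr compound exposure at 37 deg C, 5% CO2; cells seeded overnight at 1000/well in OPTI-MEM, 5% FBS.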
IL2 activator: IL-2 activation | IL-2 activation reporter assay, cell-based qHTS; stimulated with anti-CD3/CD4/CD28 beads; in transgenic mouse T cells | activation, % (series mostly up to about 46 µM) | actives 0.065% (n = 360,000) | AID 652025; in the data active = activation above about 50%; inconclusive = mostly about 30% to 49%
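Unstimulated transgenic mouse T cells preincubated 60 min with compound, then stimulated with anti-CD3/anti-CD4-coated beads plus anti-CD28 for 18 h at 37 degrees C. IL-2 response read as EGFP and DsRed fluorescence by plate cytometry.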
A549 tox-1: kills or reduces viability of A549 cells in Nrf2 counter-screen; A549 ARE-Fluc cells, CellTiter-Fluor viability, 18-24 h; Potency, µM (series often up to 46 µM), usual class: inhibitors; actives 0.16% (n = 390,000); AID 504648
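A549 ARE_Fluc cells in 5% FBS OPTI-MEM were exposed to compounds in concentration-response for 18-24 h at 37 deg C. Viability was read by CellTiter-Fluor fluorescence (Ex 405/Em 525) after 30 min, before the luciferase read.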
FLuc counter 3: firefly luciferase inhibition, Nrf2 hit validation | Potency, µM (titrated, usually from 57.5 µM), most hits filed as inhibitors | shares compounds with Nrf2 inh | purified firefly luciferase, luminescence inhibition | actives 4% (n = 1,400); also: nearly all actives have a fitted effect of over 65% in size
Target sequence (P08659 whole entry, looked up): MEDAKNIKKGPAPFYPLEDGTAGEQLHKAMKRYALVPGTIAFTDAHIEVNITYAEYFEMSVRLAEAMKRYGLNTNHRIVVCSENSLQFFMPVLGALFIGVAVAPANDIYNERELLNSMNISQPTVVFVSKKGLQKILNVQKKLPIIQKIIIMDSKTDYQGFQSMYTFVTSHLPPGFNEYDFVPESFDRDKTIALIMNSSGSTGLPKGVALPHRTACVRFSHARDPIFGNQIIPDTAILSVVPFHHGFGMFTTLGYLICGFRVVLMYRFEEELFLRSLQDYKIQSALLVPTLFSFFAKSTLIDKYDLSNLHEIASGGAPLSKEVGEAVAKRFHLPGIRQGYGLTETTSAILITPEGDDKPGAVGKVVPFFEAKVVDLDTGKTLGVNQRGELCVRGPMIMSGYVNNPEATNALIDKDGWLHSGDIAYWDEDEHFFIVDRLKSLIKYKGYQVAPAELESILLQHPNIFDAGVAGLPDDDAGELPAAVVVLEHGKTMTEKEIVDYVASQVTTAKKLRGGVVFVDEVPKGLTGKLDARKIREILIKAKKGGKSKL
A549 tox-2: A549 cytotoxicity, Nrf2 inhibitor counterscreen | A549 ARE-Fluc cells, cytotoxicity counterscreen | actives 2% (n = 1,400) | shares compounds with Nrf2 inh | Potency, µM (doses to about 46.1 µM), usual class: inhibitors;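 also: cells exposed to compounds for 18 to 24 hours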
Nrf2 ARE inh: reduces Nrf2 ARE reporter signal in A549 cells; shares compounds with Nrf2 inh; Potency, µM (titrated, usually from 46.1 µM), usual class: inhibitors; AID 720524; actives 74% (n = 1,400); A549 ARE-firefly luciferase reporter, luminescence; also: nearly all actives have a fitted effect of over 65% in size
Of the large screens only hits and unclear results are named; the others gave an inactive call (follow-up assays come after a bar, where shown). Sampled rows, rich in hits. Any-hit rate of the full collection: about 2.3%. Unless noted, calls follow the shape of the dose curve; as a rule, active = well fitted curve in the direction sought with a large enough effect; inconclusive = small, poorly fitted or top-dose-only effect, or another doubt; inactive = no such curve, though single readings can be large; an effect the other way counts as inactive or inconclusive.

Cc1ccc(-c2cc3cccc[n+]3cc2-c2ccc(C)cc2)cc1	Nrf2 inh 3.26µM | FLuc counter 3 inactive | A549 tox-2 inactive | Nrf2 ARE inh 2.59µM
CC1(C)CC(N2CCCC2)=CC(=[N+]2CCCCC2)C1	Nrf2 inh 4.1µM | FLuc counter 3 inactive | A549 tox-2 inactive | Nrf2 ARE inh 5.2µM
Cc1cccc(C(=O)Nc2cc(-c3ccccc3F)nn2-c2ccccc2)c1	none (no result: Nrf2 inh, IL2 activator)
OCCN1CCN(C(c2ccccc2Cl)c2sc3nc(-c4ccco4)nn3c2O)CC1 (stereo not given)	none (no result: Nrf2 inh, IL2 activator)
Cc1ccc(C(=O)Nc2sc3c(c2C(=O)O)CCC(C)C3)o1 (stereo not given)	Nrf2 inh 5.8µM | FLuc counter 3 2.4µM | A549 tox-2 inactive | Nrf2 ARE inh 5.2µM
Cc1cccc(C(=O)Nc2ccnc(-c3ccncc3)n2)c1	Nrf2 inh 2.59µM, A549 tox-1 inconclusive | FLuc counter 3 inactive | A549 tox-2 inactive | Nrf2 ARE inh inactive
CCCOC(c1ccccc1)(c1ccc(C(F)(F)F)cc1)C(Oc1nc(C)cc(C)n1)C(=O)O (stereo not given)	Nrf2 inh 3.3µM | FLuc counter 3 inactive | A549 tox-2 inactive | Nrf2 ARE inh 1.8µM
CCOC(=O)C1CCCN(S(=O)(=O)c2ccc(S(=O)(=O)N3CCCC3)cc2)C1 (stereo not given)	Nrf2 inh 8.2µM | FLuc counter 3 inactive | A549 tox-2 inactive | Nrf2 ARE inh inconclusive
O=c1c2cccnc2n(Cc2ccccc2F)c(=O)n1Cc1ccccc1Cl	none (no result: IL2 activator)
Cc1ccc(NC(=O)COc2ccc(N(C)C(=O)C(C)(C)C)cc2)cc1S(=O)(=O)N1CCCCC1	Nrf2 inh 3.66µM, A549 tox-1 inconclusive | FLuc counter 3 inactive | A549 tox-2 inconclusive | Nrf2 ARE inh 5.17µM
CCCc1cnc2c(c1SCC(=O)Nc1ccc([N+](=O)[O-])cc1)c(=O)n(C)c(=O)n2C	none (no result: Nrf2 inh, IL2 activator)
Cc1cc(CN(C)C(=O)c2cc(COc3ccc4ncccc4c3)on2)on1	Nrf2 inh 4.61µM | FLuc counter 3 inactive | A549 tox-2 inactive | Nrf2 ARE inh 5.17µM
Cc1ccc(Cl)cc1N1CCN(C(=O)CSc2nnc3n2C(C)(C)Cc2ccccc2-3)CC1	Nrf2 inh 6.5µM, A549 tox-1 inconclusive | FLuc counter 3 inactive | A549 tox-2 inconclusive | Nrf2 ARE inh 6.5µM
Cc1ccc2c(=O)cc(C(=O)Nc3ccc(S(=O)(=O)N4CCCCCC4)cc3)oc2c1C	none (no result: IL2 activator)
Cc1ccn2c(=O)cc(COc3ccc(NC(=O)C(C)(C)C)cc3)nc2c1	none (no result: Nrf2 inh, IL2 activator)
O=C(CSc1ncc(C(F)(F)F)cc1Cl)N1CCN(S(=O)(=O)c2ccc(Cl)cc2)CC1	Nrf2 inh inconclusive
CCCOc1ccc(Cn2c(=O)oc3ccc(C)cc32)cc1OC	Nrf2 inh inconclusive
CCCSc1nc(-c2ccc(OC)cc2)cc(-c2ccccc2OC)c1C#N	none (no result: IL2 activator)
CCCNc1nc2c(c(=O)n(C)c(=O)n2C)n1CCC(C)C	Nrf2 inh 9.2µM | FLuc counter 3 inactive | A549 tox-2 inactive | Nrf2 ARE inh inconclusive
Cc1ccnc(Nc2nc(-c3ccccc3)cs2)c1	Nrf2 inh inconclusive
Nc1nn(-c2ccccc2)c(N)c1N=Nc1cccc(F)c1	Nrf2 inh inconclusive
O=C(Nc1scc(-c2ccccc2)c1C(=O)O)c1ccccc1F	none
COc1ccc(-c2nc(CSCC(=O)N3CCN(c4cc(Cl)ccc4C)CC3)c(C)o2)cc1	Nrf2 inh 7.3µM (no result: IL2 activator) | FLuc counter 3 inconclusive | A549 tox-2 inconclusive | Nrf2 ARE inh 12µM
CC1=NN(c2ccccc2)C(=O)C1C(=O)c1ccccc1 (stereo not given)	Nrf2 inh inconclusive
Oc1ccccc1/C=N/Nc1nccnc1Cl	Nrf2 inh inconclusive
Cc1cc(C)c2c(N)c3cccc(C)c3nc2n1	Nrf2 inh 7.3µM | FLuc counter 3 inactive | A549 tox-2 inactive | Nrf2 ARE inh 3.3µM
CCCNC(=O)N1CCN(S(=O)(=O)c2ccc3c(ccn3C)c2)CC1	none (no result: Nrf2 inh, IL2 activator)
CC(=O)c1c(C)n(CC(=O)NCc2ccc3c(c2)OCO3)c2ccccc12	Nrf2 inh 5.8µM | FLuc counter 3 inactive | A549 tox-2 inactive | Nrf2 ARE inh inconclusive
COc1ccccc1C1=Nn2c(nnc2-c2cccc(OC)c2OC)SC1	none (no result: Nrf2 activator, IL2 activator)
CC(C)Oc1cccc(C(=O)C2CCCN(Cc3cnc(N4CCOCC4)s3)C2)c1 (stereo not given)	Nrf2 inh 9.2µM | FLuc counter 3 inactive | A549 tox-2 inactive
COc1ccccc1C(=O)NCCCNC(=O)c1cccnc1	Nrf2 inh 1.8µM | FLuc counter 3 inactive | A549 tox-2 inactive | Nrf2 ARE inh inactive
O=C(Cc1cccc2ccccc12)NCC(=O)N1CCN(CC(=O)Nc2ccc(F)cc2)CC1	none (no result: Nrf2 inh, A549 tox-1)
COc1cccc(NC(=O)c2ccc3c(c2)CCN3S(C)(=O)=O)c1	none
c1ccc(C[n+]2cccc3c4ccccc4ccc32)cc1	Nrf2 inh inconclusive, A549 tox-1 inconclusive | FLuc counter 3 inactive | A549 tox-2 inactive
COc1ccc(CNS(=O)(=O)c2ccc(F)c(C(=O)Nc3c(C)cc(C)cc3C)c2)cc1	none (no result: Nrf2 inh, IL2 activator)
CS(=O)(=O)N1CCCc2cc(C(=O)Nc3cccc(C(F)(F)F)c3)ccc21	Nrf2 inh 9.2µM (no result: IL2 activator) | FLuc counter 3 inconclusive | A549 tox-2 inactive | Nrf2 ARE inh inconclusive
CC(C)(C)c1nc(N2CCN(C(=O)c3ccco3)CC2)c2nnn(Cc3ccccc3)c2n1	Nrf2 inh 8.2µM, A549 tox-1 inconclusive | FLuc counter 3 inactive | A549 tox-2 inconclusive | Nrf2 ARE inh 1.3µM
CC(C)(C)C1CCc2nc(NC(=O)COc3ccc(F)cc3)sc2C1 (stereo not given)	none (no result: IL2 activator)
O=C1c2cccc3cc([N+](=O)[O-])cc(c23)C(=O)N1CCN1CCCC1	Nrf2 inh 1.8µM, A549 tox-1 inconclusive | FLuc counter 3 inactive | A549 tox-2 inconclusive | Nrf2 ARE inh inconclusive
Cc1cc(C)nc(-n2nc(C)c3c2NC(=O)CC3c2ccccc2OC(C)C)n1 (stereo not given)	none (no result: IL2 activator)
COc1ccc(Nc2oc(/C=C/c3cc(OC)c(OC)c(OC)c3)nc2C#N)cc1	none (no result: IL2 activator)
CCCNc1nc2c(c(=O)n(C)c(=O)n2C)n1Cc1cccc(C)c1	Nrf2 inh 6.51µM | FLuc counter 3 inactive | A549 tox-2 inactive | Nrf2 ARE inh 10.3µM
COc1ccc2c(c1)/C(=C\c1cccc(/C=C3/C(=O)Nc4ccc(OC)cc43)n1)C(=O)N2	Nrf2 inh 8.2µM | FLuc counter 3 inconclusive | A549 tox-2 inactive | Nrf2 ARE inh inconclusive
Cc1nc2nc(-c3ccco3)[nH]n2c(=O)c1Cc1ccccc1	Nrf2 activator inconclusive (no result: Nrf2 inh)
Cc1ccc(-n2ncc(C(=O)N3CCN(Cc4ccccc4)CC3)c2C2CCN(C(=O)OC(C)(C)C)CC2)c(C)c1	Nrf2 inh inconclusive (no result: IL2 activator)
